Screening data: PubChem BioAssay, National Center for Advancing Translational Sciences (NCATS)
POLI inh = blocks human DNA polymerase iota activity | Q9UNA4 | Pol iota fluorescent replication assay, 10 min | Potency, µM (series often up to 115 µM), inactives show at the highest dose activity, negative = inhibition, most hits filed as inhibitors | 390,000 compounds, 1% hits | AID 588590; also: potency is read from the fitted curve at half-maximal effect
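Pol iota at 10 nM preincubated 15 min with compounds at room temperature; reaction started with fluorescent substrate, 50 nM final. Fluorescence read kinetically at 0 and 10 min; buffer-only wells as negative control.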
Pol beta inh = DNA polymerase beta (human) inhibition | Pol beta primer extension/strand displacement, fluorescence kinetic | Potency, µM (series often up to 114 µM), without a hit: top-dose activity change, negative = inhibition, most hits filed as inhibitors | 340,000 compounds, 1.3% hits | AID 485314; also: potency is read from the fitted curve at half-maximal effect; % is scaled to controls: 0 for no effect and ±100 for the full control effect
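Pol beta (10 nM) was preincubated with compound for 15 min at room temperature. The reaction was then started with 50 nM substrate and read immediately and after a further 10 min at room temperature.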
WRN helicase inh-1 = WRN helicase (human) inhibition. 360,000 compounds, 0.46% hits. AID 651768. Q14191. WRN helicase unwinding, fluorescent forked duplex, kinetic. Potency, µM (titrated, usually from 114 µM), without a hit: at the top dose activity change, negative = inhibition, actives largely listed as inhibitors; also: potency is read from the fitted curve at half-maximal effect; % is scaled to controls: 0 for no effect and ±100 for the full control effect; nearly all actives have a fitted effect of over 55% in size
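Primary qHTS, 1536-well format. 20 nM WRN + compound, 15 min RT; start with 100 nM forked fluorophore/quencher duplex, 2 mM ATP (final); kinetic read ex 525/em 598 nm.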
Pol eta inh-1 = DNA polymerase eta (human) inhibition; Q9Y253; recombinant Pol eta, fluorescent DNA replication assay; Potency, µM (series often up to 114 µM), without a hit: at the top dose activity change, negative = inhibition, actives largely listed as inhibitors; 390,000 compounds, 1.2% hits; also: potency is read from the fitted curve at half-maximal effect; % is scaled to controls: 0 for no effect and ±100 for the full control effect
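Fluorescent replication assay: 50 nM final substrate added after a 15 min room-temperature compound preincubation with 10 nM enzyme. Signal taken at 0 min and again at 10 min.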
POLK inh = inhibitors of human DNA polymerase kappa | 400,000 compounds, 0.53% hits | purified Pol kappa, fluorescent DNA synthesis assay, 10 min | AID 588579 | Q9UBT6 | Potency, µM (doses to about 107 µM), inactives show top-dose activity, negative = inhibition, most hits filed as inhibitors; also: potency is read from the fitted curve at half-maximal effect; % is scaled to controls: 0 for no effect and ±100 for the full control effect
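Readout: fluorescence, taken kinetically at 0 and 10 min. Conditions: 10 nM Pol kappa, 15 min RT compound preincubation, 50 nM substrate final. Controls: enzyme-free buffer wells.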
FEN1 inh-1 = blocks human flap endonuclease 1; Potency, µM (highest dose often 114 µM), for inactives: at the top dose activity change, negative = inhibition, most hits filed as inhibitors; AID 588795; P39748; Recombinant FEN1 flap cleavage, fluorescence, 15 min; 390,000 compounds, 0.35% hits; also: potency is read from the fitted curve at half-maximal effect; % is scaled to controls: 0 for no effect and ±100 for the full control effect; nearly all actives have a fitted effect of over 65% in size
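Nuclease activity of 10 nM FEN1 was measured after 15 min of room-temperature exposure to titrated compounds, by adding 50 nM flap substrate and reading plates at 0 and 15 min.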
GALK confirm = confirmation of human galactokinase (GALK) inhibitors; Potency, µM (highest dose often 115 µM), without a hit: at the top dose activity, negative = inhibition, most hits filed as inhibitors; 150 compounds, 70% hits; purified GALK, Kinase-Glo ATP depletion luminescence; shares compounds with Pol eta inh-1; AID 2015
GALK redox cs = counter-screen for GALK inhibitors: redox cycling H2O2 generation; shares compounds with Pol eta inh-1; Phenol red-HRP H2O2 redox cycling, absorbance 600 nm; Potency, µM (doses to about 115 µM), without a hit: at the highest dose activity change, negative = H2O2 signal, usual class: inhibitors; 150 compounds, 40% hits
HEK293 tox = HEK-293 cytotoxicity, GALK inhibitor secondary | 170 compounds, 10% hits | shares compounds with Pol eta inh-1 | Potency, µM (highest dose often 46.1 µM), for the others: at the top dose activity change, negative = cytotoxicity, most hits filed as inhibitors | HEK-293 viability, ATP luminescence (CellTiter-Glo), 24/48 h | AID 2547; also: potency is read from the fitted curve at half-maximal effect; % is scaled to controls: 0 for no effect and ±100 for the full control effect
Pol eta inh-2 = confirmation of human DNA polymerase eta inhibitors | Pol eta primer extension, TAMRA/BHQ fluorescence, 10 min | 2,600 compounds, 64% hits | shares compounds with Pol eta inh-1 | Potency, µM, actives largely listed as inhibitors; also: potency is read from the fitted curve at half-maximal effect
FEN1 inh-2 = FEN1 inhibition, cherry-pick retest; shares compounds with FEN1 inh-1; Potency, µM, actives largely listed as inhibitors; 880 compounds, 79% hits; AID 720498; FEN1 flap cleavage, TAMRA/BHQ2 fluorogenic DNA substrate; also: potency is read from the fitted curve at half-maximal effect; nearly all actives have a fitted effect of over 60% in size
WRN helicase inh-2 = confirmation of human WRN helicase inhibitors; shares compounds with WRN helicase inh-1; WRN helicase DNA unwinding, fluorescence kinetic; Potency, µM (series often up to 57.1 µM), without a hit: top-dose activity, negative = inhibition, most hits filed as inhibitors; 610 compounds, 63% hits; AID 720497; also: potency is read from the fitted curve at half-maximal effect; nearly all actives have a fitted effect of over 65% in size
TO DNA binding = binds DNA, flagged in WRN inhibitor counterscreen; shares compounds with WRN helicase inh-1; thiazole orange DNA binding displacement, fluorescence; Potency, µM (titrated, usually from 57.1 µM), for inactives: at the highest dose activity change, negative = inhibition, hits mostly inhibitors; 610 compounds, 10% hits; AID 720499;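 also: drop in dye fluorescence marks compound binding to DNA; potency is read from the fitted curve at half-maximal effect; % is scaled to controls: 0 for no effect and ±100 for the full control effect; nearly all actives have a fitted effect of over 60% in size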
BLM helicase inh = BLM helicase inhibition, WRN selectivity check | shares compounds with WRN helicase inh-1 | 610 compounds, 60% hits | Potency, µM (titrated, usually from 57.1 µM), for inactives: at the highest dose activity change, negative = inhibition, actives largely listed as inhibitors | Recombinant BLM helicase DNA unwinding, red fluorescence; also: potency is read from the fitted curve at half-maximal effect; nearly all actives have a fitted effect of over 60% in size
Target sequence (P54132 whole entry, looked up): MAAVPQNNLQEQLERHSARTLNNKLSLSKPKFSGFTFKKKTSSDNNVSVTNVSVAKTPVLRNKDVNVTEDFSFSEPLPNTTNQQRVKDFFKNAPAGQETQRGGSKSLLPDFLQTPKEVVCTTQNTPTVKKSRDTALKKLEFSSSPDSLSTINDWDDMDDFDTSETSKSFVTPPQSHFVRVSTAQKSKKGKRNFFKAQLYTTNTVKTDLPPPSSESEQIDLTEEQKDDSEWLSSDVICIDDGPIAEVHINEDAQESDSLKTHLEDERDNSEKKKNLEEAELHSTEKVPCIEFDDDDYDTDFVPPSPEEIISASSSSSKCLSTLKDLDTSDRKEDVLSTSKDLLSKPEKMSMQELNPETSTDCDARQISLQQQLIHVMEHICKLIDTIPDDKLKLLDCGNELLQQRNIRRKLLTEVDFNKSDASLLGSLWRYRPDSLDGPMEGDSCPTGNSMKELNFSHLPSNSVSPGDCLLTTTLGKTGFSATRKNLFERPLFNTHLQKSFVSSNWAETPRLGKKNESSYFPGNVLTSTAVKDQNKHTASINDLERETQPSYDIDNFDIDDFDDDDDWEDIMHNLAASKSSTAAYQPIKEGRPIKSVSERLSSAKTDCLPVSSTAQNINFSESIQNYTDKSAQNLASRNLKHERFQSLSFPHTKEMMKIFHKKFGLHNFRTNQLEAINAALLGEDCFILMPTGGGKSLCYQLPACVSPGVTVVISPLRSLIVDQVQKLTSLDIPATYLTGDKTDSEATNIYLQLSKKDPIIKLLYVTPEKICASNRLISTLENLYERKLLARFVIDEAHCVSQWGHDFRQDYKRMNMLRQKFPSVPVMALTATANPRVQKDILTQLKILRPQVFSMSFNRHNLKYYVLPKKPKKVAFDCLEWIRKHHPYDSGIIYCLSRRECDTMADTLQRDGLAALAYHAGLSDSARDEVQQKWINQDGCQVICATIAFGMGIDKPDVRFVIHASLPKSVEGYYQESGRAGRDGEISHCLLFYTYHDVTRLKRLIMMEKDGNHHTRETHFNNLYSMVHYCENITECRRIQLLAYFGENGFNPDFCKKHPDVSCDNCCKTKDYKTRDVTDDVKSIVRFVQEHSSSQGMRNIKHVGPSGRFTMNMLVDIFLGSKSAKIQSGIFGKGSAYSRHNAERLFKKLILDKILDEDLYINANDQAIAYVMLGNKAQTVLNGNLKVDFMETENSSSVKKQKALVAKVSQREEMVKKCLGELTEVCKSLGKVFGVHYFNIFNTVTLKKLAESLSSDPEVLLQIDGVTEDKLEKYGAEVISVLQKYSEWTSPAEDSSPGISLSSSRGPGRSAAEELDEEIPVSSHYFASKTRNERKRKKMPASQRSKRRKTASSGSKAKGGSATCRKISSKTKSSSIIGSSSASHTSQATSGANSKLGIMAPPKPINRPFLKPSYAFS
Numbers without * were called inactive; i = inactive; ? = inconclusive; . = not tested or not shown; ! = repeats disagree; [ ] = remark or other dose. Only some compounds are listed: those with a hit (about 2.4% of all), similar ones and a draw of the others. Calls follow the shape of the dose curve; as a rule, active = well fitted curve in the direction sought with a large enough effect; inconclusive = small, poorly fitted or top-dose-only effect, or another doubt; inactive = no such curve, though single readings can be large; an effect the other way counts as inactive or inconclusive.

SMILES	POLI inh	Pol beta inh	WRN helicase inh-1	Pol eta inh-1	POLK inh	FEN1 inh-1	FEN1 inh-2	WRN helicase inh-2	TO DNA binding	BLM helicase inh	others
COc1ccc(C2=Nn3c(nnc3-c3ccncc3)SC2)cc1OC	-10%	-4%	-5%	-11%	16%	3%	.	.	.	.
CCOc1cc(/C=C2\C(=O)ON=C2c2ccccc2)cc(Br)c1O	?	5%	?	?	0%	?	.	?	-2%	?	GALK confirm=?;GALK redox cs=0%;HEK293 tox=6%
Cc1ccc(-n2nnc(-c3nsc(NC(=O)c4ccccc4)n3)c2C)cc1	?	2%	.	?	-7%[60.1 µM]	1%	.	.	.	.
CCOc1ccc2ccccc2c1/C=N/NC(=O)c1cc(C)[nH]n1	24%	-4%	-8%	-14%	-3%	-17%	.	.	.	.
CC1=NN(c2ccc(C(=O)O)cc2)C(=O)/C1=C\c1ccc(OC(=O)c2cccs2)cc1	?	?	5.3µM*	22µM*	-18%	50µM*	.	17µM*	-7%	?	Pol eta inh-2=?
Nc1nnc(CC(=O)N/N=C/c2ccc(-c3cccc(C(=O)O)c3)o2)s1	11µM*	-1%	?	18µM*	25µM*	?	.	?	-22%	?	Pol eta inh-2=60*
Cc1cc(N(C)C)cc(C)c1/C=C/c1ccnc2ccccc12	15%	.	.	.	0%	-13%	.	.	.	.
Cc1c(OCC(=O)NCC(O)c2ccccc2)ccc2c3c(c(=O)oc12)CCC3 (centres undefined)	36%	9%	-3%	5%	1%	7%	.	.	.	.
Cc1ccccc1N=Nc1ccc(O)c2ncccc12	24%	2%	3%	-7%	-20%	-3%	.	.	.	.
COC(=O)C1=C[C@@H](C(=O)OC)C2C3=C(C(=O)[C@]2(C)NC(=O)c2ccccc2)[C@H](C)n2c(=O)n(C)c(=O)n2[C@@H]3C1 (some centres undefined)	6%	.	.	.	-5%	-11%	.	.	.	.
CCN(CC)CCCNC(=O)Cn1c(-c2cccs2)cc2cc(Cl)ccc21	10%	-25%	.	-26%	-13%	5%	.	.	.	.
COc1ccc(C(=O)c2cn(CC(=O)Nc3cc(OC)cc(OC)c3)c3ccc(OC)cc3c2=O)cc1	?	-26%	.	79µM*	-23%	?	?	.	.	.
CCOC(=O)c1c(-c2ccc(F)cc2)csc1NC(=O)CN1C(=O)NC2(CCCCC2C)C1=O (centres undefined)	?	?	?	?	?	?	.	-7%	-5%	-12%
O=C(CSc1nnc2scc(-c3ccc(Cl)cc3)n12)Nc1ccc(F)cc1	-6%	-21%	.	.	-11%	3%	.	.	.	.
O=C(N/N=C/c1cc(Br)c(O)c(Br)c1)c1cc2c(ccc3ccccc32)o1	?	?	35µM*	18µM*	20µM*	56µM*	43*	.	.	.	Pol eta inh-2=85*
C=CCN1C(=O)/C(=C/C=C2/N(CC)c3ccc(S(=O)(=O)N(C)C)cc3N2CC)SC1=S	?	4.5µM*	5.3µM*	45µM*	-18%	?	.	9.6µM*	i	9.6µM*	Pol eta inh-2=38*
COc1ccc(NC(=O)CSc2nc(O)cc(=O)n2C)cc1	?	0%	?	-1%	?	?	.	.	.	.
Cc1cccc(C(=O)N=c2c(C#N)cc3c(=O)n4cccc(C)c4nc3n2Cc2ccco2)c1	8.9µM*	20µM*	25µM*!	4.5µM*	28µM*	-15%	.	24µM*	-29%	?	Pol eta inh-2=43*
CN=c1scc(C)n1/N=C/c1ccc(O)c(O)c1O	7.9µM*	5µM*	20µM*	3.5µM*	13µM*	79µM*	34*	.	.	.	Pol eta inh-2=54*
O=c1c(C(c2ccc(O)cc2)c2c(O)nc3n(c2=O)CCS3)c(O)nc2n1CCS2	-26%	3%	15µM*	20µM*	-40%	-2%	.	?	-8%	?	Pol eta inh-2=?
COc1ccc2c(c1)C/C(=C\c1ccc(N(C)C)cc1)C2=O	4%	.	.	.	-3%	-13%	.	.	.	.
Cc1ccc(S(=O)(=O)CCC(=O)Nc2sccc2C#N)cc1	22%	.	-6%	-18%	-3%	9%	.	.	.	.
Cc1ccc(-c2csc(NS(=O)(=O)c3cccc(F)c3)n2)o1	?	.	32µM*	25µM*	?	-23%	.	24µM*	-29%	?	Pol eta inh-2=?
O=[N+]([O-])c1ccc(CSc2ncnc3c2ncn3C2OC(CO)C(O)C2O)cc1 (centres undefined)	.	.	.	.	6%[19.4 µM]	.	.	.	.	.
CCc1ccc(OCCn2c(CCNC(=O)C3CCCCC3)nc3ccccc32)cc1	41%	.	.	.	-1%	8%	.	.	.	.
CS(=O)(=O)Nc1cccc(-c2ccc3ncnc(N4CCNCC4)c3c2)c1	.	.	.	.	1%[60.1 µM]	.	.	.	.	.
CCOc1cc(/C=C(\C#N)C(=O)Nc2cccc(C(=O)O)c2)ccc1OCc1ccccc1Cl	?	-2%	-6%	56µM*	0%	?	?	.	.	.	Pol eta inh-2=?
